Experimental data from PubChem BioAssay (NCATS).
Values joined by “and” are separate entries in the source; they are usually repeats but may differ in a detail not shown here. Equal values may be shown once. Records with an inconclusive call do not appear. Active and inactive are the calls of the source. Unless noted, calls follow the shape of the dose curve; as a rule, active = well fitted curve in the direction sought with a large enough effect; inconclusive = small, poorly fitted or top-dose-only effect, or another doubt; inactive = no such curve, though single readings can be large; an effect the other way counts as inactive or inconclusive.

How the values were obtained:
[1] = qHTS assay for small molecule antagonists of retinoid X receptor alpha signaling (AID 588546; active = well fitted inhibition curve with a large enough effect in the signal ratio, with a control signal flat, not every such curve was filed as active; the % refers to the signal ratio;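 also: cells stimulated with 9-cis-retinoic acid as agonist; % is scaled to controls: 0 for no effect and ±100 for the full control effect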); conditions: HEK293T RXRa-UAS-bla, beta-lactamase ratio, antagonist mode; measured here: W530 green channel, cytotoxicity proxy
In short: (§1)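 Beta-lactamase reporter inhibition, read as CCF4 fluorescence ratio (ex 405, em 460/530 nm) after 2 h at RT. HEK293T UAS-bla cells, 2500/well, were stimulated with 9-cis-RA at 500 or 100 nM final alongside test compound for 18 h at 37 C.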

[2] = target: Retinoic acid receptor RXR-alpha (Homo sapiens) (UniProt P19793); experiment: as above; conditions: HEK293T RXRa-UAS-bla, beta-lactamase ratio, antagonist mode
Chain of Retinoic acid receptor RXR-alpha (Homo sapiens) (P19793 whole entry, looked up): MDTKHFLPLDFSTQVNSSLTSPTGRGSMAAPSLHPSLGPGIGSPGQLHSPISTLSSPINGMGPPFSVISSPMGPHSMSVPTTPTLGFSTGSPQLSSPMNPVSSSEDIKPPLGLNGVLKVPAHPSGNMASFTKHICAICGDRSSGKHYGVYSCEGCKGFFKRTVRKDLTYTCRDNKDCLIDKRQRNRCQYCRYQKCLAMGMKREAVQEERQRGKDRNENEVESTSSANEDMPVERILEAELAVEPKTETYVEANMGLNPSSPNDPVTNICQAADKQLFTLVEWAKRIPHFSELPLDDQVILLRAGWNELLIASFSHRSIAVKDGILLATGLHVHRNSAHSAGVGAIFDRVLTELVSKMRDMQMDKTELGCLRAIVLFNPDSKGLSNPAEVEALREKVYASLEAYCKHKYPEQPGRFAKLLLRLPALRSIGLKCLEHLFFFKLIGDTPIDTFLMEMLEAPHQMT
In short: as §1

[3] = target: Thyroid hormone receptor beta (Homo sapiens) (UniProt P10828); experiment: qHTS assay for small molecule antagonists of thyroid hormone receptor beta signaling (AID 588547; active = well fitted inhibition curve with a large enough effect in the signal ratio, with a control signal flat, not every such curve was filed as active; the % refers to the signal ratio;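 also: cells stimulated with 0.4 nM T3 agonist during compound exposure; % is scaled to controls: 0 for no effect and ±100 for the full control effect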); conditions: TR-UAS-bla HEK293, beta-lactamase ratio, antagonist mode, 18 h
Chain of Thyroid hormone receptor beta (Homo sapiens) (P10828 whole entry, looked up): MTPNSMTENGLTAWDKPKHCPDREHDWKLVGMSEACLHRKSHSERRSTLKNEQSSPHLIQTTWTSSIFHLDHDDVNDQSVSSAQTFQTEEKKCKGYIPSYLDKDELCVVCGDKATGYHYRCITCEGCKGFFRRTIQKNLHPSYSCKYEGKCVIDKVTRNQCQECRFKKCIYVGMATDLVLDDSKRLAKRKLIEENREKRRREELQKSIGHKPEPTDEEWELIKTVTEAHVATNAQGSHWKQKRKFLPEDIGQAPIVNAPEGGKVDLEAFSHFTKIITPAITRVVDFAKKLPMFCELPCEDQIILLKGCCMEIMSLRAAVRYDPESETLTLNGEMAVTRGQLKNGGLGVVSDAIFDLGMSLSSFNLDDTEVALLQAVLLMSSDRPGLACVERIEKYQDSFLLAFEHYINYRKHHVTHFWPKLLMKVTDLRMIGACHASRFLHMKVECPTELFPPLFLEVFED
In short: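 TR-UAS-bla GripTite HEK293 cells in 2% charcoal/dextran FBS medium were preincubated 4 h at 37 C, given compound (0.59 nM to 92 uM) plus 0.4 nM T3 (final) for 18 h, then CCF4 for 2 h at RT; Hill fit gave IC50.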

[4] = target: Voltage-gated inwardly rectifying potassium channel KCNH2 (Homo sapiens) (UniProt Q12809); experiment: qHTS Assay for Small Molecule Inhibitors of the Human hERG Channel Activity (AID 588834); conditions: U2OS BacMam hERG, FluxOR thallium flux fluorescence; series mostly up to 46.1 µM;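 also: lower thallium flux fluorescence means stronger hERG block; nearly all actives have a fitted effect of over 50% in size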; also: potency is read from the fitted curve at half-maximal effect
Chain of Voltage-gated inwardly rectifying potassium channel KCNH2 (Homo sapiens) (Q12809 whole entry, looked up): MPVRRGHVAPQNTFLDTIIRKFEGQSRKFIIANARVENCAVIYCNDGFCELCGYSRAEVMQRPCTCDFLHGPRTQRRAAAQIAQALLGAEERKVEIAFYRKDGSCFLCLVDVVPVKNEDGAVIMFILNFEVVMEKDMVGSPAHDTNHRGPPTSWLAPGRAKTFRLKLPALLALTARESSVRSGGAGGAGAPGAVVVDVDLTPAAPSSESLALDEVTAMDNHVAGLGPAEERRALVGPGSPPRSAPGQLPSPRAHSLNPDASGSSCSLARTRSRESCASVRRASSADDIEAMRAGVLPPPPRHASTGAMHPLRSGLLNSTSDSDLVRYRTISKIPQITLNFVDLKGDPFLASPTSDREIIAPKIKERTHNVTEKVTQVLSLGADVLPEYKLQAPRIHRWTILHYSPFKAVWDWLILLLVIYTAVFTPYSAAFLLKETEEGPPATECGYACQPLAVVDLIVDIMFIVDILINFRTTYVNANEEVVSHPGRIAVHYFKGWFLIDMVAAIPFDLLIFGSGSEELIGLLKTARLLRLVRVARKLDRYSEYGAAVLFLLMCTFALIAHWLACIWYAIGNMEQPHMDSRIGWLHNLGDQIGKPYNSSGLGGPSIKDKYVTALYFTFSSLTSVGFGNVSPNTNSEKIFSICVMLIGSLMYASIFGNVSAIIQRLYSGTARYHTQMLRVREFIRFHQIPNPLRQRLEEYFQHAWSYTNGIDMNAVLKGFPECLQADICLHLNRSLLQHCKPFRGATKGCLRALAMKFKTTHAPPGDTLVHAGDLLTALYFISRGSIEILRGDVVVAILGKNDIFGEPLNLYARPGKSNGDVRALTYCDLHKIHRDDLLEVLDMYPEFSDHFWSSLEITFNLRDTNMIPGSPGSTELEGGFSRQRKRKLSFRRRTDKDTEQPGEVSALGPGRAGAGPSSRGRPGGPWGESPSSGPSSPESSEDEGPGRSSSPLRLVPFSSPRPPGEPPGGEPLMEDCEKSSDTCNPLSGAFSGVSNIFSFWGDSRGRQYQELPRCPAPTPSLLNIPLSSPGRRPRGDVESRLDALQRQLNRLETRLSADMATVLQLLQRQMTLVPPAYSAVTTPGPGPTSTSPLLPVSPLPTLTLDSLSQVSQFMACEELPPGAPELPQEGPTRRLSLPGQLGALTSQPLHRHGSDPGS
In short: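 Homogeneous FluxOR thallium flux assay using hERG-expressing U2OS cells (BacMam). Compound treatment about 10 minutes preceded stimulation; reduced fluorescence taken as channel block.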

[5] = target: Luciferin 4-monooxygenase (Photinus pyralis) (UniProt P08659); experiment: Biochemical firefly luciferase enzyme assay for NPC (AID 624030);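 also: purified P. pyralis luciferase at 10 nM with luciferin and ATP substrate; 0% = DMSO and -100% = full luciferase inhibition by PTC124 control; nearly all actives have a fitted effect of over 70% in size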; conditions: purified P. pyralis luciferase, luminescence, 5 min; series mostly up to 58.6 µM
Chain of Luciferin 4-monooxygenase (Photinus pyralis) (P08659 whole entry, looked up): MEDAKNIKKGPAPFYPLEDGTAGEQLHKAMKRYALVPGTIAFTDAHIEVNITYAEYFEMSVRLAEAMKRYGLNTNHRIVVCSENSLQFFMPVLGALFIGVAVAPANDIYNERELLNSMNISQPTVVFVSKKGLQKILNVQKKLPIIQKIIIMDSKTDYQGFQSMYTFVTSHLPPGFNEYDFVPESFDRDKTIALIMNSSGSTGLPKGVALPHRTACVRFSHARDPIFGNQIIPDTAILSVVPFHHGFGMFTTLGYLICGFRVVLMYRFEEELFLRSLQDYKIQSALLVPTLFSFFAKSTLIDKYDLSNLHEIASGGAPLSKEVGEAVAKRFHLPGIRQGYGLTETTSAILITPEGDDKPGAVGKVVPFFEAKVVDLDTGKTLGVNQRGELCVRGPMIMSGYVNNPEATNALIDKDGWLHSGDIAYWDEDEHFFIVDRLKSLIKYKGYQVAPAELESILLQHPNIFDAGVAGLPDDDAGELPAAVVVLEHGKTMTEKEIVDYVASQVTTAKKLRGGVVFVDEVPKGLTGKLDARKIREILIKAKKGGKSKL
In short: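 Counter-screen for direct inhibition of the luciferase enzyme by approved-drug library compounds, run at 10 nM enzyme in 50 mM Tris acetate (final). Luminescence was read within 5 min of enzyme-buffer addition and normalized to PTC124 versus DMSO (0%).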

[6] = S16 Schwann cell viability assay (CellTiter-Glo assay) (AID 624031); conditions: S16 rat Schwann cells viability, 24 h; series mostly up to 57.5 µM;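 also: cellular ATP luminescence as a viability measure; plate controls were DMSO-treated cells for no effect and cell-free wells for full effect; nearly all actives have a fitted effect of over 70% in size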
In short: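 Native S16 rat Schwann cells in DMEM/10% FBS without phenol red were incubated overnight, then exposed to compounds for 24 h at 37 °C/5% CO2. Viability was read as ATP luminescence (CellTiter-Glo), normalized to no-cell wells and DMSO (0%).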

[7] = qHTS assay for small molecule agonists of the antioxidant response element (ARE) signaling pathway (AID 651741; active = well fitted activation curve with a large enough effect in the signal ratio; the % refers to the signal ratio; also: potency is read from the fitted curve at half-maximal effect; as to activation: % of control where 0% means no effect); conditions: HepG2 ARE-bla reporter, beta-lactamase FRET ratio, 16 h; series mostly up to 96 µM
In short: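 Reporter: beta-lactamase under ARE, stably in HepG2. Exposure: 16 h, 37 C, compounds delivered in DMSO by pin tool after 5 h cell preincubation. Readout: FRET substrate fluorescence after 2 h at RT.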

[8] = qHTS assay for small molecule activators of the p53 signaling pathway (AID 651743; active = well fitted activation curve with a large enough effect in the signal ratio, not every such curve was filed as active; the % refers to the signal ratio; also: % of control where 0% means no effect); conditions: HCT-116 p53RE-bla, beta-lactamase FRET ratio, 16 h; activation: stronger effect = higher value
In short: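 Agonist-mode quantitative HTS in HCT-116 cells carrying a p53-response-element beta-lactamase reporter; 16 h compound treatment at 37 C, then FRET substrate loading for 2 h at room temperature and fluorescence read.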

[9] = qHTS assay for small molecule activators of the nuclear factor-kappa B (NF-kB) signaling pathway (AID 651749; active = well fitted activation curve with a large enough effect in the signal ratio; the % refers to the signal ratio; also: % of control where 0% means no effect); conditions: NF-kB-bla ME-180 cells, beta-lactamase FRET ratio, 16 h; stronger effect = higher value
In short: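 Human ME-180 cervical cells with an NF-kB-bla construct; compounds added via 23 nL pin transfer, DMSO as vehicle; incubation 16 hr. Reporter activity measured by FRET disruption.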

[10] = S16 Schwann cell PMP22 intronic element firefly luciferase assay (AID 624032); conditions: S16 rat Schwann cells, PMP22 element FLuc, 24 h; series mostly up to 57.5 µM; also: nearly all actives have a fitted effect of over 30% in size; also: potency is read from the fitted curve at half-maximal effect
In short: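 Rat S16 Schwann cells stably carrying a PMP22 intronic element-driven Fluc reporter were seeded overnight, then exposed to compounds for 24 h at 37 °C. Luminescence was normalized to PTC124 (positive control) and DMSO (0% activity).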

[11] = qHTS assay for small molecule disruptors of the mitochondrial membrane potential - 1 hr assay (AID 651754; calls by dose curve; also: potency is read from the fitted curve at half-maximal effect; nearly all actives have a fitted effect of over 35% in size); conditions: series mostly up to 92.2 µM
In short: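 Mitochondrial potential in living HepG2 cells after 1 hr compound treatment at 37C was read with Mito-MPS dye added for a further 30 min. Red aggregate and green monomer fluorescence were measured; loss of potential leaves dye as cytoplasmic monomers.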

[12] = qHTS assay for small molecule disruptors of the mitochondrial membrane potential - 5 hr assay (AID 651755; calls by dose curve; also: potency is read from the fitted curve at half-maximal effect; nearly all actives have a fitted effect of over 40% in size); conditions: JC-1-type ratio dye; series mostly up to 92.2 µM
In short: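 Seed HepG2 overnight, add compound, incubate 5 hr at 37C and 5% CO2, stain 30 min with Mito-MPS, then measure monomer (490/535 nm) and aggregate (540/590 nm) fluorescence.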

[13] = target: Tumor necrosis factor (Homo sapiens) (UniProt P01375); experiment: qHTS assay to identify small molecules that stimulate Tumor Necrosis Factor-alpha (TNF-alpha) secretion (AID 651757; active = well fitted curve in the direction sought with a large enough effect in the signal ratio; the % refers to the signal ratio; also: 0% is about no effect); conditions: Human cells, HTRF 665/615 ratio; series mostly up to 92.2 µM
Chain of Tumor necrosis factor (Homo sapiens) (P01375 whole entry, looked up): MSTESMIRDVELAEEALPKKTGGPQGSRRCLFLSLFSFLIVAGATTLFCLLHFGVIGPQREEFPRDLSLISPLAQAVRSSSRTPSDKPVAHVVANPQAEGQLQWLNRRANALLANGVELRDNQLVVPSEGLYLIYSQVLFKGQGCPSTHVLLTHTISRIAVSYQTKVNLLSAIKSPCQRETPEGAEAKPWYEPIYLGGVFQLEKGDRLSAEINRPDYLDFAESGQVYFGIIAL
In short: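 Secreted TNF-alpha quantified by TR-FRET sandwich of two labeled anti-TNF-alpha antibodies, incubated 3 hr at room temperature. Preceded by 17 hr, 37 C compound treatment of THP-1 cells at 3000 cells/well.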

[14] = S16 Schwann cell PMP22 intronic element beta-lactamase assay (AID 624044; calls by dose curve; also: nearly all actives have a fitted effect of over 15% in size; also: potency is read from the fitted curve at half-maximal effect); conditions: S16 rat Schwann cells, PMP22 element beta-lactamase FRET, 24 h; series mostly up to 38.3 µM
In short: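 Beta-lactamase reporter under a PMP22 intronic regulatory element in stable S16 rat Schwann cells; 24 h compound exposure. 460 nm blue signal normalized between DMSO (0%) and potassium clavulanate, with 535 nm FRET tracking viability; curves classed by r2 and response.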

[15] = qHTS assay to identify small molecules that stimulate interleukin-8 (IL-8) secretion (AID 651758; active = well fitted activation curve with a large enough effect in the signal ratio; the % refers to the signal ratio; also: 0% is about no effect); conditions: HTRF ratio (665/615); series mostly up to 92.2 µM
In short: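 Quantitative HTS in THP-1 monocytic cells at 2000 cells per well, with 16 hrs compound incubation at 37 C. IL-8 in the medium was then quantified by HTRF immunoassay, read after 1-3 hrs at room temperature.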

CCCCCCCCOc1ccc(C(=O)c2ccccc2)c(O)c1
inactive: max response [2] -18.6% | activity change % (negative = inhibition) [3] -1.54% | Potency [4] | Potency [5] | Potency [6] | Potency [7] | activation [8] -0.0929% | activation [9] -6.3%
-13.7%: max response [1]

CCO[C@@H]1O[C@H](C(COCc2ccccc2)OCc2ccccc2)[C@H](OCc2ccccc2)[C@H]1O (some centres not stated)
inactive: Potency [4]

COc1ccc(C(Cl)=C(c2ccc(OC)cc2)c2ccc(OC)cc2)cc1
-0.236%: max response [1]
inactive: max response [2] -16% | activity change % (negative = inhibition) [3] -9.92% | Potency [4] | Potency [5] | Potency [6] | Potency [10] | activation [8] 2.35% | activation [9] 3.39% | outcome [13]
active: Potency [11] 15 µM | Potency [12] 18.8 µM

CCCCCCCCCCCCCCCCO
inactive: max response [2] -12.7% | activity change % (negative = inhibition) [3] 11.7% | Potency [4] | Potency [5] | Potency [6] | Potency [10] | Potency [7] | activation [9] -1.7%
-10.1%: max response [1]

O=C(N/N=C/c1ccc([N+](=O)[O-])o1)c1ccc(O)cc1
inactive: Potency [4]

COc1ccc(C(=O)c2ccccc2)c(O)c1
inactive: max response [2] -9.82% and -18.3% | activity change % (negative = inhibition) [3] -24% and 5.53% | Potency [6] | Potency [10] | activation [8] -2.61% and -3.01% | activation [9] 0.344% and -5.21% | outcome [13]
4.73% and -13.9%: max response [1]
active: Potency [4] 35.5 µM

CC1(C)OC[C@@H]2O[C@@]3(C(=O)O)OC(C)(C)O[C@H]3[C@@H]2O1
inactive: max response [2] 1.08% | activity change % (negative = inhibition) [3] -3.12% | Potency [4] | Potency [7] | activation [9] 0.144%
-2.62%: max response [1]

NC(N)=NN=C(/C=C/c1ccc([N+](=O)[O-])o1)/C=C/c1ccc([N+](=O)[O-])o1
active: Potency [4] 0.0891 µM

C#C[C@]1(O)CC[C@H]2[C@@H]3CCC4=Cc5oncc5C[C@]4(C)[C@H]3CC[C@@]21C
inactive: max response [2] -13.1% | Potency [4] | Potency [5] | Potency [6] | Potency [14] | activation [8] -3.96% | activation [9] 0.141%
10.7%: max response [1]

CN(C)C(=O)Nc1ccc(Cl)c(Cl)c1
0.705%: max response [1]
inactive: max response [2] 4.3% | activity change % (negative = inhibition) [3] -2.96% | Potency [4] | Potency [5] | Potency [6] | Potency [10] | activation [8] 3.41%

O=C1OC2(c3ccccc31)c1cc(Br)c(O)c(Br)c1Oc1c2cc(Br)c(O)c1Br
active: Potency [4] 5.62 µM

CC(C)n1c(/C=C/[C@@H](O)C[C@@H](O)CC(=O)O)c(-c2ccc(F)cc2)c2ccccc21
inactive: Potency [4]

CCCCC(CC)CN1CN(CC(CC)CCCC)CC(C)(N)C1 (configuration not stated)
active: Potency [4] 4.47 µM

Cc1cn([C@H]2C[C@H](F)[C@@H](CO)O2)c(=O)[nH]c1=O
inactive: Potency [4]

CCOc1ccc(NC(C)=O)cc1
inactive: max response [2] -12.1% and 5.41% | activity change % (negative = inhibition) [3] 4.97% | Potency [4] | Potency [5] | Potency [6] | Potency [10] | Potency [7] | activation [8] -2.67% and -5.43% | outcome [13]
-2.9% and -4.43%: max response [1]

O=[N+]([O-])c1ccc(/C=N\O)o1
inactive: Potency [4]

C=C[C@@]1(C)CC(=O)[C@]2(O)[C@@]3(C)[C@@H](O)CCC(C)(C)[C@@H]3[C@H](O)[C@H](OC(C)=O)[C@@]2(C)O1
active: Potency [10] 0.361 µM | Potency [14] 0.707 µM
inactive: activity change % (negative = inhibition) [3] 10.4% | Potency [4] | Potency [5] | activation [8] -4.19%

CCCN(CCC)S(=O)(=O)c1ccc(C(=O)O)cc1
-8.2% and -10.3%: max response [1]
inactive: max response [2] 6.91% and 7.89% | activity change % (negative = inhibition) [3] 8.08% and 3.53% | Potency [4] | Potency [5] | Potency [6] | Potency [10] | Potency [7] | activation [8] -0.245% and -0.015% | activation [9] 0.183% and -3.09% | outcome [13]

C[C@@]12C(=O)OC(=O)[C@]1(C)C1CCC2O1
inactive: Potency [4]

OC[C@H]1O[C@@H]2O[C@H]3[C@H](O)[C@@H](O)[C@@H](O[C@H]4[C@H](O)[C@@H](O)[C@@H](O[C@H]5[C@H](O)[C@@H](O)[C@@H](O[C@H]6[C@H](O)[C@@H](O)[C@@H](O[C@H]7[C@H](O)[C@@H](O)[C@@H](O[C@H]8[C@H](O)[C@@H](O)[C@@H](O[C@H]1[C@H](O)[C@H]2O)O[C@@H]8CO)O[C@@H]7CO)O[C@@H]6CO)O[C@@H]5CO)O[C@@H]4CO)O[C@@H]3CO
inactive: max response [2] 10.2% | activity change % (negative = inhibition) [3] 2.69% | Potency [4] | Potency [5] | Potency [6] | Potency [10] | Potency [7] | activation [9] -1.13% | outcome [13]
2.41%: max response [1]

C/C=C/c1ccc(O)c(OC)c1
1.1% and -9.34%: max response [1]
inactive: max response [2] 2.19% and -7.41% | Potency [4] | Potency [5] | Potency [6] | Potency [10] | activation [8] -3.74% and -0.0356% | outcome [13] | outcome [15]
active: Potency [7] 30.6 µM and 42.2 µM
